This is a sample that favours compounds with a hit; in the whole collection about 3.6% have one here.
KAT2A inh = inhibitors of human GCN5L2 histone acetyltransferase; GCN5L2 HAT assay, ThioGlo1 CoA-SH fluorescence; Potency, µM (titrated, usually from 58.9 µM), without a hit: at the highest dose activity change, negative = inhibition, hits mostly inhibitors; 390,000 tested, 0.21% active; also: % is scaled to controls: 0 for no effect and ±100 for the full control effect
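Preincubate 20nM GCN5L2 with compound 15 min, RT → add 50uM ThioGlo1 + 75uM H3(1-25) + 70uM acetyl-CoA → read fluorescence 0 and 20 min. Primary qHTS; fluorescent artifacts likely.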
Sfp PPTase inh = Sfp phosphopantetheinyl transferase inhibition; Biochemical Sfp PPTase activity, qHTS; Q9F4F7; 310,000 tested, 3.5% active; Potency, µM, inactives show largest response in the series, negative = inhibition, actives largely listed as inhibitors;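 also: the enzyme is Sfp with the accession as filed and its product quenches rhodamine fluorescence; 0% = enzyme reaction without inhibitor and -100% = no enzyme wells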
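Buffer: 50 mM Hepes-Na pH 7.6, 10 mM MgCl2, 0.01% Nonidet P-40, 0.01% BSA. Enzyme 15 nM, pre-exposed to compound 15 min; substrates then added and fluorescence change tracked over 30 min.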
IMPase Li cell = membrane-permeable IMPase blocker, potentiated with lithium | CHO-M1 cells, IP1 TR-FRET (IP-One), carbachol + lithium | Potency, µM (highest dose often 59.4 µM), inactives show top-dose activity, negative = IMPase inhibition, actives largely listed as inhibitors | 210,000 tested, 0.35% active | AID 1457;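 also: IP1 builds up when IMPase is blocked and the TR-FRET signal falls; plate controls were basal vehicle for no effect and high inhibitor control for full effect; nearly all actives have a fitted effect of over 50% in size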
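Test compounds were applied to CHO-M1 cells previously cultured for 16–30 h at 2000 per well. A small lithium amount accompanied them; after 30 min at 37C, IP1 was quantified by TR-FRET.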
JMJD2E inh = inhibitors of human JMJD2E histone demethylase; B2RXH2; JMJD2E catalytic domain, FDH-coupled NADH fluorescence (FDH is formaldehyde dehydrogenase); Potency, µM (top dose mostly 57.1 µM), inactives show top-dose activity change, negative = inhibition, hits mostly inhibitors; 230,000 tested, 1.6% active; AID 2147; active = well fitted inhibition curve with a large enough effect, not every such curve was filed as active; inconclusive = small, poorly fitted or top-dose-only effect, or another doubt; inactive = no such curve, though single readings can be large or run the other way;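 also: 0% = wells with enzyme and -100% = buffer wells without enzyme; nearly all actives have a fitted effect of over 50% in size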
NPSR antagonist = blocks cAMP signaling of the human neuropeptide S receptor. Q6W5P4. CHO-NPSR cells, cAMP TR-FRET, antagonist mode. Potency, µM (highest dose often 38.3 µM), without a hit: at the highest dose activity change, negative = inhibition, hits mostly inhibitors. 220,000 tested, 1% active; also: % is scaled to controls: 0 for no effect and ±100 for the full control effect; nearly all actives have a fitted effect of over 50% in size
Target sequence (Q6W5P4 whole entry, looked up): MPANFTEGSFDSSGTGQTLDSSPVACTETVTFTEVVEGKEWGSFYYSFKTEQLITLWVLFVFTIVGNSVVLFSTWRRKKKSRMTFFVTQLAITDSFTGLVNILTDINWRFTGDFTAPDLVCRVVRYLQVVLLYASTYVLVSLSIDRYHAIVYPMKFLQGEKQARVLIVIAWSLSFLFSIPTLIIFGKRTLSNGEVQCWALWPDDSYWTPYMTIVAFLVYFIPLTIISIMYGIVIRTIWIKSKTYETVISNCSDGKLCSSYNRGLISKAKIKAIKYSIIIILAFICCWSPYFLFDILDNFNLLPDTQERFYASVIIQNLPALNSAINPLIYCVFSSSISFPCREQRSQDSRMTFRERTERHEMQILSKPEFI
Epigenetic reg = derepresses silenced GFP reporter in murine cells; Potency, µM (series often up to 53.9 µM), without a hit: at the top dose GFP activation, actives largely listed as activators; AID 1865; 280,000 tested, 0.2% active; murine LDR cells, GFP reporter derepression, 30 h; also: % of control where 0% means no effect; nearly all actives have a fitted effect of over 60% in size
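Murine LDR cells bearing a silenced CMV-driven GFP reporter were exposed to compound for 30 h at 37 C. After PBS washes, GFP-positive cells (20-120 um objects) counted by laser-scanning microplate cytometry.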
Active calls of the source: *; ? = inconclusive; . = no result given; ! = not active in a repeat; [ ] = another dose, or the depositor's remark. Unless noted, calls follow the shape of the dose curve; as a rule, active = well fitted curve in the direction sought with a large enough effect; inconclusive = small, poorly fitted or top-dose-only effect, or another doubt; inactive = no such curve, though single readings can be large; an effect the other way counts as inactive or inconclusive. Potency is read from the fitted curve at half-maximal effect.

SMILES | KAT2A inh | Sfp PPTase inh | IMPase Li cell | JMJD2E inh | NPSR antagonist | Epigenetic reg
COC(=O)C1=C[C@@H](C(=O)OC)C2C3=C(C(=O)[C@@]2(C)NC(=O)c2ccccc2)[C@H](C)n2c(=O)n(-c4ccccc4)c(=O)n2[C@@H]3C1 (stereo partly specified) | . | 4% | . | . | . | .
COC(=O)CSc1nc(-c2ccccc2)nc2ccc(F)cc12 | -1% | 4% | ? | 4% | 3%[46.1 µM] | 0%
C=C1CCN(C(C(=O)O)C(C)C)S(=O)(=O)c2ccccc21 (stereo unspecified) | . | 3% | . | . | . | .
Cn1c(=O)c(-c2cccc(C#N)c2)nc2cnc(Oc3ccccc3)nc21 | -5% | -4% | 27% | . | . | .
Cc1ccc(N2C(=O)SC(Cc3ccccc3)C2=O)cc1 (stereo unspecified) | -20% | 22µM* | . | ? | 26% | 2%
Cc1cccc2sc(N(CCCN(C)C)C(=O)c3ccc(C(=O)c4ccccc4)cc3)nc12 | -27% | 79µM* | . | . | . | .
CC1(C)Cc2c(C#N)c(N3CCCC3)nc(-c3ccco3)c2CO1 | -12% | 18µM* | -5%[38.3 µM] | ? | -13%[46.1 µM] | 2%
CCc1ccc2[nH]c(=O)c(CN(Cc3ccccc3OC)Cc3nnnn3Cc3ccco3)cc2c1 | -6% | -18% | 37%[38.3 µM] | ? | ? | -11%
Cc1cc(-c2csc(NC(=O)c3ccccc3C(F)(F)F)n2)c(C)n1Cc1ccccc1 | -2% | 2% | . | -25% | ? | -1%
CC[n+]1c(/C=C/Nc2ccccc2)oc2ccccc21 | 3% | -4% | 21%[38.3 µM] | ? | 7%[46.1 µM] | 16µM*
CCC(=O)[C@@H](c1ccccc1)c1ccccn1 | . | . | -8% | . | . | .
C=C1C[C@@]23CC[C@H]4[C@@](C)(CCC[C@@]4(C)C(=O)OC4OC(CO)C(O)C(O)C4O)[C@@H]2CC[C@]1(OC1OC(CO)C(O)C(O)C1OC1OC(CO)C(O)C(O)C1O)C3 (stereo partly specified) | -7% | . | . | . | . | .
CNC(=O)/C=C1\NC(C)(C)Cc2ccccc21 | -1% | 50µM* | 19%[38.3 µM] | -7% | 9%[46.1 µM] | ?
Oc1ccc(-c2csc(Nc3cccc4ccccc34)n2)cc1O | -18% | 50µM* | . | . | . | .
CCC(NC(=O)NNC(N)=S)(C(F)(F)F)C(F)(F)F | -4% | 45µM* | . | -3% | 19% | 2%
CC[C@@H](C(=O)[C@@H](C)[C@@H](O)[C@H](C)CCc1ccc(C)c(O)c1C(=O)O)C1O[C@](CC)(C2CC[C@](O)(CC)[C@H](C)O2)C[C@@H]1C (stereo partly specified) | 16µM* | 0% | . | . | . | .
CC1=NOC(=O)/C1=C\c1ccc(-c2cc(Cl)ccc2Cl)o1 | -23% | 18µM* | ? | -8% | 10µM* | 1%
CCCCCCCCCCCC1=C(O)C(=O)C=C(O)C1=O | . | -9% | 29% | 20µM*! | . | 0%
Cc1cccc2cc(CN(CC3CCCO3)C(=S)NCc3ccco3)c(=O)[nH]c12 (stereo unspecified) | -3% | 50µM* | -1% | -1% | 4% | -3%
O=c1ccc(-c2nc3ccccc3n2Cc2ccc(Cl)cc2)c[nH]1 | -5% | 0% | . | . | . | .
CCOC(=O)c1nnn(CC(=O)N2N=C(c3ccc(Cl)cc3)CC2c2ccc(OC)cc2)c1C(=O)OCC (stereo unspecified) | 1% | 8% | -2% | 32µM* | -17%[46.1 µM] | 6%
Clc1ccc(CSc2nnc(-c3ccccn3)n2Cc2ccco2)c(Cl)c1 | ? | 50µM* | 11%[38.3 µM] | -4% | ? | 0%
Cc1cccc(N2CCN(c3nc4ccc(C)cc4n4cnnc34)CC2C)c1 (stereo unspecified) | -10% | . | . | . | . | 0%
CCCCC(=O)Nc1c(O)c2ccccc2[nH]c1=O | -16% | 10% | 8%[38.3 µM] | -5% | -7%[46.1 µM] | -10%
COc1cccc(Cn2c(=O)c(-c3cccs3)nc3cnc(N4CCOCC4)nc32)c1 | -8% | 0% | -7% | . | . | .
O=C(O)/C=C\C(=O)Nc1ccc2c(c1)C(=O)c1cc(F)ccc1-2 | . | . | -2% | . | . | .
COc1ccc(S(=O)(=O)Nc2nnc(C(C)(C)C)s2)cc1 | -3% | 18µM* | -7%[38.3 µM] | 10% | -24%[46.1 µM] | -4%
N#Cc1cc2c([nH]c1=S)CCCCCC2 | -1% | 10µM* | -15%[38.3 µM] | ? | 11%[46.1 µM] | 2%
